Source: PubChem (National Center for Advancing Translational Sciences (NCATS))
Rows were chosen to be rich in hits. Some 0.9% of all compounds tested hit in one or more screens of this group.
Fluorescein autfl: compound autofluorescence in fluorescein spectral region | 0.91% of 59,000 active | Compound autofluorescence, 480/540 nm, fluorescein-equivalent; stronger effect = higher value | max fluorescein-equivalent concentration, M; in the data active = max fluorescein-equivalent concentration above about 10 nM; inconclusive = between about 1.1 nM and that limit
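First, buffer (100 mM Tris, pH 8.0) dispensed; second, compounds and fluorescein standards pinned in; third, 15 min room-temperature incubation; finally, imaging at ex 480 nm/em 540 nm. Fluorescence normalized against the six-point fluorescein curve.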
Rhodamine fluor: compound fluoresces in the rhodamine spectral region | Rhodamine-region fluorescence, 547/598 nm, Tris buffer; stronger effect = higher value | max dye-equivalent concentration, M | 0.05% of 59,000 active | AID 594; in the data active = max dye-equivalent concentration above about 11 nM; inconclusive = between about 1.1 nM and that limit
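Compound fluorescence in 100 mM Tris, pH 8.0, read after 15 min at room temperature with 547 nm excitation and 598 nm emission. Output is dye-equivalent concentration from an on-plate rhodamine standard series.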
A488 fluor: compound autofluorescence in A488 spectral region | max dye equivalency, M | 0.1% of 59,000 active | compound autofluorescence, A488 spectral region, dye equivalency; Compound Type: qHTS ECL - MLSMR
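Compounds pin-transferred into 100 mM Tris buffer, pH 8.0, incubated 15 min at room temperature, then imaged with 480 nm excitation/540 nm emission filters. Fluorescence converted to Alexa 488 dye-equivalent concentration via an on-plate six-point A488 standard curve.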
A647 fluor: compound fluoresces in the A647 spectral region; max dye-equivalent concentration, M; 59,000 tested, under 10 active; Compound fluorescence, A647 channel (570/671 nm), Tris buffer;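 note: values scaled relative to a standard on each plate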
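Buffer was dispensed, compounds and Alexa 647 standards were pin-transferred, and plates sat 15 min at room temperature. Intensity at 570/671 nm was then converted to dye-equivalent concentration using the plate's A647 standard curve.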
TexasRed autofl: compounds fluorescent in Texas Red spectral region. Compound fluorescence, Texas Red channel, 547/618 nm; stronger effect = higher value. max dye-equivalent concentration, M. 0.06% of 59,000 active. AID 587; in the data active = max dye-equivalent concentration above about 10 nM; inconclusive = between about 1.1 nM and that limit
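Dye-equivalent concentrations come from scaling compound signal (ex 547, em 618 nm) to six Texas Red standard concentrations run on every plate, after 15 min room-temperature incubation in pH 8.0 Tris (100 mM).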
Resorufin autofl: resorufin region autofluorescence. max dye-equivalent concentration, M. Compound fluorescence, resorufin region 547/598 nm, buffer; stronger effect = higher value. 0.04% of 59,000 active
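Compounds in 100 mM Tris buffer, pH 8.0, incubated 15 min at room temperature, then read with 547 nm excitation and 598 nm emission filters. Fluorescence was converted to dye-equivalent concentration using an on-plate six-point resorufin standard curve.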
* marks the source's active call; other numbers are inactive results; i = inactive; ? = inconclusive. Unless noted, the rule behind the calls is not given here.

SMILES	Fluorescein autfl	Rhodamine fluor	A488 fluor	A647 fluor	TexasRed autofl	Resorufin autofl
C=CCNC(=O)C(C#N)c1nc2ccccc2nc1N1CCN(Cc2ccccc2)CC1 (stereo not drawn)	5.6e-08M*	i	?	1e-09	i	i
COc1cccc(NS(=O)(=O)c2ccc(S(=O)(=O)N3CCOCC3)cc2)c1	1.1e-08M*	i	i	4.6e-09	i	i
C[C@H]1CC(C)(C)C[C@@](OCCN2CCCCC2)(c2ccccc2)C1	?	i	i	5.3e-08	i	i
C=CCn1c(=O)/c(=C/c2ccc(O)cc2)s/c1=C(/C#N)c1nnc2n1CCCCC2	9.4e-08M*	i	?	1.7e-08	i	i
Nc1ncnc2c1ncn2[C@@H]1O[C@@H](CO)[C@H](O)[C@@H]1O	i	i	i	1.5e-09	i	i
C[C@H]1CS(=O)(=O)CCN1/N=C\c1ccc([N+](=O)[O-])o1	i	i	i	2.4e-09	i	i
CN(N=O)c1ccc(/C=C\c2ccnc3ccccc23)cc1	i	i	i	1e-09	?	i
CC1(C)S[C@@H]2[C@H](NC(=O)[C@@H](NC(=O)N3CCNC3=O)c3ccccc3)C(=O)N2[C@H]1C(=O)O	i	i	i	6.4e-09	?	i
CC(C)NC(=O)N1CCCC2(CCN(C(=O)c3ccncc3)CC2)C1	i	i	i	1.6e-09	i	i
Nc1nc(SCCc2ccccc2)c2[nH]cnc2n1	?	i	i	2.1e-08	i	i
Nc1ccc(C(=O)O)c(O)c1	?	i	i	1e-09	i	i
Cc1ccc(S(=O)(=O)c2cc3c(=O)n4ccccc4nc3n(Cc3ccco3)c2=N)cc1C	1.2e-08M*	i	i	4.1e-08	i	i
N#CC(C(=O)NC1CC1)c1nc2ccccc2nc1N1CCN(C/C=C/c2ccccc2)CC1 (stereo not drawn)	1.3e-07M*	i	?	1e-09	i	i
CCOc1ccc(C2C(C#N)=C(N)SC(N)=C2C#N)cc1OC	?	i	i	3.8e-08	i	i
O=c1c2ccccc2c(/C=N/n2cnnc2)c(O)n1-c1ccccc1F	1.3e-08M*	i	i	2.8e-09	i	i
COc1cccc2c1C(=O)c1c(O)c3c(c(O)c1C2=O)C[C@](O)(C(C)=O)C[C@H]3O[C@@H]1C[C@H](N)[C@H](O)[C@H](C)O1	2e-07M*	6e-08M*	?	7e-09	5.9e-08M*	4.5e-08M*
O=C(NCc1ccc(F)cc1)C1CCN(C(=O)NCc2ccccc2)CC1	1e-08M*	i	i	1e-09	i	i
CCCCNc1c(CN)cnc2cc(Cl)ccc12	?	i	i	1e-09	i	i
CCN1C(=O)c2cccc3cccc1c23	i	i	i	7.7e-09	?	i
COc1cccc(Nc2ncc3nc(-c4cn(C)c5ccccc45)c(=O)n(C[C@H]4CCCO4)c3n2)c1	1.6e-08M*	i	i	1e-09	i	i
COc1ncc2nc(-c3cccs3)c(=O)n(CCC#N)c2n1	?	i	i	1.4e-08	i	i
O=C(O)c1ccncc1.O=C(O)c1ccncc1.[NH2-].[NH2-].[Pt]	i	i	i	1.1e-09	?	i
Cc1ccc(C2NC(=O)c3c(sc4c3CCN(C)C4)N2)s1 (stereo not drawn)	1.6e-08M*	i	i	4.5e-08	i	i
CCN1C(=O)/C(=C2\C=Cc3ccccc3N2CC)OC1=S	8e-07M*	2.2e-08M*	3.8e-08M*	1.1e-08	?	2.2e-08M*
C[n+]1cc2c3c(ccc2c2ccc4cc5c(cc4c21)OCO5)OCO3	3e-08M*	?	?	3.7e-09	i	i
O=C(O)CC[P+](c1ccccc1)(c1ccccc1)c1ccccc1	i	i	i	2.2e-09	i	i
C[C@H]1NC(=O)NC1=O	?	i	i	4.6e-09	i	i
CCOc1ccc2nc(NS(=O)(=O)c3ccc4c(c3)n(C)c(=O)n4C)sc2c1	1.2e-08M*	i	i	1e-09	i	i
CN(Cc1ccco1)c1ccnc(-c2cccc(C#N)c2)n1	i	i	i	1e-09	i	i
